About 83,000 compounds went through this panel and 20% of them were active in at least one assay; those are over-represented in the sample as a whole.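 Plates (96-well) were seeded with cells, treated with compound at one concentration, and incubated for 48 hours before percent growth was determined.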
Columns and labels:
Assay in all cases: NCI-60 one-dose screen, 48 h (100 = growth as untreated, 0 = no growth, -100 = all killed); active = growth percent below 10; inactive = the rest
SR leukemia = conditions: 10 µM
OVCAR-8 ovarian = conditions: 10 µM
OVCAR-5 ovarian = conditions: 10 µM
OVCAR-4 ovarian = conditions: 10 µM
SK-OV-3 ovarian = conditions: 10 µM
IGROV1 ovarian = conditions: 10 µM
OVCAR-3 ovarian = conditions: 10 µM
HS 578T breast = conditions: 10 µM
NCI/ADR-RES ovarian = conditions: 10 µM
T-47D breast = conditions: 10 µM
BT-549 breast = conditions: 10 µM
MDA-MB-435 melanoma = conditions: 10 µM
SW-620 colon = conditions: 10 µM
MCF7 breast = conditions: 10 µM unless noted
HCT-116 colon = conditions: 10 µM
HCC-2998 colon = conditions: 10 µM
KM12 colon = conditions: 10 µM
RPMI-8226 leukemia = conditions: 10 µM

Measured: growth

O=S(=O)(Cc1ccccc1)c1ccccc1
inactive: SR leukemia 99.9% | OVCAR-8 ovarian 102% | OVCAR-5 ovarian 106% | OVCAR-4 ovarian 98.1% | SK-OV-3 ovarian 113% | IGROV1 ovarian 114% | OVCAR-3 ovarian 107% | HS 578T breast 133% | NCI/ADR-RES ovarian 117% | T-47D breast 110% | BT-549 breast 105% | MDA-MB-435 melanoma 107% | SW-620 colon 115% | MCF7 breast 99.5% | HCT-116 colon 103% | HCC-2998 colon 105% | KM12 colon 110%

Cc1c(O)cccc1O
inactive: SR leukemia 84% | OVCAR-8 ovarian 106% | OVCAR-5 ovarian 106% | OVCAR-4 ovarian 108% | SK-OV-3 ovarian 97.1% | IGROV1 ovarian 159% | OVCAR-3 ovarian 109% | HS 578T breast 102% | NCI/ADR-RES ovarian 94.2% | T-47D breast 98.2% | BT-549 breast 77.1% | MDA-MB-435 melanoma 94.9% | SW-620 colon 99.5% | MCF7 breast 104% | HCT-116 colon 103% | HCC-2998 colon 102% | KM12 colon 118%

O=c1[nH][nH]c(=O)c2cc([N+](=O)[O-])ccc12
inactive: SR leukemia 94.9% | RPMI-8226 leukemia 106% | OVCAR-5 ovarian 110% | OVCAR-4 ovarian 99.2% | SK-OV-3 ovarian 101% | IGROV1 ovarian 103% | OVCAR-3 ovarian 127% | HS 578T breast 100% | NCI/ADR-RES ovarian 105% | T-47D breast 96.1% | BT-549 breast 106% | MDA-MB-435 melanoma 109% | MCF7 breast 99.8% | HCT-116 colon 101% | HCC-2998 colon 99.6% | KM12 colon 106%
